PubChem BioAssay AID1159580 (chemical genetic matrix, 2015)
The whole screen tested about 5,500 compounds, of which about 2,000 (36%) were called active. About 18% were inconclusive and are not listed. Cut-off read from the data, not from the text of the source: active = normalized growth mostly below about 0.91 (no sharp cut-off); inconclusive = no clear call, values can overlap the other calls; inactive = mostly above about 0.92. The list shows a part of the results.

Assay: chemical genetic growth profiling, strain panel (AID 1159580);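 note: tested at 20 µM; growth read once vehicle control cultures reached saturation at 30 °C; 1 = growth at the plate median or of vehicle wells; lower values mean less growth of the strain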
Settings: S. cerevisiae deletion strains, growth OD

Measured: normalized growth

CCN(CC)CCOCCOC(=O)C(CC)(CC)c1ccccc1
inactive: locus YHR030C, strain SLT2, hits give low values 0.99 | locus YHR079C, strain IRE1, hits give low values 1.01 | locus YJL095W, strain BCK1, hits give low values 0.988 | locus YJR066W, strain TOR1, hits give low values 0.902 | locus YLR113W, strain HOG1, hits give low values 1.03 | locus YNL183C, strain NPR1, hits give low values 0.908 | locus YOR231W, strain MKK1, hits give low values 0.993 | locus YPL256C, strain CLN2, hits give low values 0.972
